High-throughput results: PubChem BioAssay, National Center for Advancing Translational Sciences (NCATS)
Compounds with a hit are over-represented: about 0.89% of the library has one in this group of screens.
MBNL1-CUG inh: inhibitors of human MBNL1 binding to CUG repeat RNA. TR-FRET MBNL1-His/biotin-(CUG)12 binding, 665/545 ratio. AID 2675. Potency, µM (highest dose often 57.5 µM), inactives show at the top dose activity change, negative = inhibition, most hits filed as inhibitors. Q9NR56. actives 0.036% (n = 280,000); active means well fitted inhibition curve with a large enough effect in the signal ratio, with a control signal flat, not every such curve was filed as active; inconclusive means small, poorly fitted or top-dose-only effect, or effect the other way, or a change in a side signal; inactive means no such curve, though single readings can be large or run the other way; the % refers to the signal ratio; further: potency means the concentration at half of the fitted maximal effect; on the % scale 0 is the no-effect control and ±100 the full control effect
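TR-FRET readout: Ex 340 nm, 665/545 nm emission ratio, normalized to buffer-only (basal) and MBNL1-(CUG)12 controls. Complex of MBNL1-His with Biotin-(CUG)12, compounds 92 nM–58 uM, incubated 60 min at room temperature.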
Six1-Eya2 inh: Six1/Eya2 interaction inhibition; AlphaScreen GST-Six1/His-Eya2 binding, biochemical; hits give low values; activity change, % (test concentration not listed); actives 0.56% (n = 360,000); AID 651725; in the data active means activity change below about -65%; inconclusive means mostly about -30% to -63%; further: on the % scale 0 is the no-effect control and ±100 the full control effect
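Compounds are tested against tagged Six1 and Eya2 proteins bridged by glutathione donor and nickel acceptor beads; after a one-hour incubation at 37 °C without light, AlphaScreen emission is recorded.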
L3MBTL1 inh: blocks human L3MBTL1; Q9Y468; AlphaScreen L3MBTL1–H3K9me1 peptide binding; Potency, µM (top dose mostly 57.1 µM), without a hit: at the top dose activity, negative = inhibition, most hits filed as inhibitors; actives 0.66% (n = 230,000); AID 485360; further: potency means the concentration at half of the fitted maximal effect; on the % scale 0 is the no-effect control and ±100 the full control effect; nearly all actives have a fitted effect of over 60% in size
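AlphaScreen proximity signal between nickel-chelate acceptor and streptavidin donor beads (final 10 ug/mL) reports binding of 50 nM L3MBTL1 to 75 nM biotin-H3 K9me1 peptide; complex incubated with compounds 30 min at room temperature; cefsulodin titration as control.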
CtBP-E1A blk: inhibitors of CtBP/E1A interaction; AlphaScreen GST-E1A/His-CtBP binding, 1536-well; hits give low values; activity change, % (test concentration not listed); actives 0.49% (n = 340,000); in the data active means activity change below about -65%; inconclusive means mostly about -30% to -63%; further: on the % scale 0 is the no-effect control and ±100 the full control effect
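In 5 uL wells, 23 nL compound meets equimolar GST-E1A and His-CtBP (5X stock 125 nM each) for 2 h, 37 °C. Beads (5X, 50 ug/mL) then 1 h, 37 °C, dark.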
CBFb RUNX1 block: blocks binding between human CBF-beta and RUNX1; AID 1477; 230,000 tested, under 10 active; Q01196+Q13951; AlphaScreen CBFb-His/RUNX1-biotin binding, biochemical; Potency, µM (titrated, usually from 59.8 µM), for the others: top-dose activity, negative = inhibition, most hits filed as inhibitors; further: % of control where 0% means no effect
Target sequence (Q01196 whole entry, looked up): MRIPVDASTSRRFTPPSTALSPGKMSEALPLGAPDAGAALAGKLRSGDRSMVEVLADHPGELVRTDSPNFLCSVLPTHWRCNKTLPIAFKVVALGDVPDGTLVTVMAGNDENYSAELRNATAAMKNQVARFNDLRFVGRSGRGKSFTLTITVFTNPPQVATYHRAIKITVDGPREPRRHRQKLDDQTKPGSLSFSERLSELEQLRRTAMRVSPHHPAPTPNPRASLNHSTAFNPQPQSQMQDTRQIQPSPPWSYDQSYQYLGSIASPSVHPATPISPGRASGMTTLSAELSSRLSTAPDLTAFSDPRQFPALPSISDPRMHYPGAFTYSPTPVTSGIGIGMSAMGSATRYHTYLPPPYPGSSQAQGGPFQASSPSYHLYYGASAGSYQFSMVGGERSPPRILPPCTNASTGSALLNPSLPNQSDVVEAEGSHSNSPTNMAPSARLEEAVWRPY
Target sequence (Q13951 whole entry, looked up): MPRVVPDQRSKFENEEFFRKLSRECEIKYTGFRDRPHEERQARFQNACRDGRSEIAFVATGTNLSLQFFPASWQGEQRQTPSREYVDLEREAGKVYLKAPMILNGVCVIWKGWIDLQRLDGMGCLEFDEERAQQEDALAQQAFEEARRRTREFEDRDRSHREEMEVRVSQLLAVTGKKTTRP
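CBF-beta (His) and RUNX1 (biotin), 30 nM each; 20 min preassociation; + compound, 15 min; + beads 50 ng each (Ni, streptavidin), 90 min; RT; AlphaScreen read.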
Eya2 phos inh: Eya2 (human) phosphatase inhibition. O00167. recombinant Eya2, OMFP fluorescence dephosphorylation (OMFP is methylfluorescein phosphate). Potency, µM (doses to about 76.9 µM), inactives show top-dose activity, negative = inhibition, most hits filed as inhibitors. actives 0.006% (n = 330,000). AID 488837; further: potency means the concentration at half of the fitted maximal effect; on the % scale 0 is the no-effect control and ±100 the full control effect
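Eya2 protein (added as 0.2 uM solution) was preincubated with compound for 10 min at ambient temperature in 50 mM HEPES pH 7.5, 50 mM NaCl, 5 uM MgCl2, 0.05% BSA, 1 mM DTT. OMFP (added at 50 uM) then reacted 10 min; fluorescence read at 485/525 nm.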
The depositor's hits bear a star; ? = inconclusive; · = no result shown; [ ] = remark or other dose. Unless noted, the call rests on the fitted dose curve; in most records, active means well fitted curve in the direction sought with a large enough effect; inconclusive means small, poorly fitted or top-dose-only effect, or another doubt; inactive means no such curve, though single readings can be large; an effect the other way counts as inactive or inconclusive.

SMILES	MBNL1-CUG inh	Six1-Eya2 inh	L3MBTL1 inh	CtBP-E1A blk	CBFb RUNX1 block	Eya2 phos inh
CCOc1ccc(N=Nc2ccc(O)c3ncccc23)cc1	-1%	-13	·	?	·	1%
CN1C[C@H](C(=O)N[C@]2(C)O[C@]3(O)[C@H]4CCCN4C(=O)[C@H](Cc4ccccc4)N3C2=O)C[C@H]2c3cccc4[nH]cc(c34)C[C@@H]21	·	·	·	·	-12%[21.7 µM]	·
O=C(O)c1cc(N2N=C(C(F)(F)F)/C(=C/C=C/c3ccco3)C2=O)ccc1Cl	?	-78*	1µM*	-11	2%	-24%
C(=N\Nc1nn[nH]n1)/c1ccccc1	2%	6	·	3	-16%	4%
Cc1onc(-c2ccccc2)c1C(=O)NC(=S)NNC(=O)c1ccccc1O	-14%	-85*	?	7	·	11%
COC(=O)c1ccc(N2CCc3ccccc32)c([N+](=O)[O-])c1	?	-70*	·	-29	·	-16%
CCCCCn1c(=N)n(CC(O)COc2ccccc2OC)c2ccccc21 (stereo not drawn)	-7%	0	5µM*	?	-8%	4%
Cc1ccc(S(=O)(=O)/N=C2\C=C(Nc3ccc(O)cc3)C(=O)c3ccccc32)cc1	·	-78*	?	-69*	·	-6%
CC(OC(=O)Cc1c[nH]c2ccccc12)C(=O)Nc1ccccc1[N+](=O)[O-] (stereo not drawn)	·	?	-7%	-21	·	18%
CCN1CCN(C(=O)c2cc3ccc(OC)cc3[nH]2)CC1	?	1	·	3	·	1%
CCOc1ccc(CCNC(=O)c2sc3nc4n(c(=O)c3c2C)CCC4)cc1	0%	-4	·	-7	·	-5%
CNc1ccccc1	·	0	-4%	-3	4%[21.7 µM]	3%
CC(=O)c1ccc(NC(=O)CSc2nnc(NC(=O)C3CC3)s2)cc1	1%	2	·	-1	·	7%
O=C1NC(c2ccccn2)Nc2sc3c(c21)CCC3 (stereo not drawn)	?	-80*	-2%	-77*	-11%	-10%
Cc1ccc(Nc2c(-c3ccccn3)nc3ccc(C)cn23)cc1	50%	-93*	·	·	·	12%
NC(N)=N/N=C/c1ccc(OCc2ccccc2Cl)cc1	5%	-13	0%	-1	1%	35µM*
Oc1ccc(N=Nc2ccc3c(c2)OCCO3)c2ncccc12	·	-76*	?	·	·	-13%
Cc1cc(Nc2ccccc2C(=O)O)n(-c2ccc([N+](=O)[O-])cc2)n1	?	-81*	-9%	·	1%	1%
NNC(=O)c1sc2cc(C(F)(F)F)cnc2c1-c1cccnc1	-2%	2	-2%	2	3%	9%
O=C(NC(=S)NNC(=O)c1ccccc1O)c1cccs1	1%	-82*	·	-95*	·	-17%
O=C(Nc1ccc2nc3n(c(=O)c2c1)CCCC3)c1cccc([N+](=O)[O-])c1	?	-66*	9%	0	-2%	5%
CC(=O)NC(c1ccco1)c1cc(Cl)c2cccnc2c1O (stereo not drawn)	·	·	-28%	·	·	-7%
Cc1ccccc1-n1ncc2c1CC(C)(C)CC2NC(=O)CCCN1CCCC1=O (stereo not drawn)	-2%	-6	·	-7	·	19%
O=C1C[C@@H](O)[C@@H](O)[C@@H]2[C@H]3C(=O)N(c4ccc(F)cc4F)C(=O)[C@@H]3CC[C@H]12	·	·	·	·	-2%[13.1 µM]	·
Cc1ccc(NC(=O)Nc2ccc(F)c(Cl)c2)cc1	0%	9	3%[11.4 µM]	-10	8%	-10%
O=C(NNc1c2ccccc2nc2ccccc12)c1cccc(O)c1	?	-65*	-28%	-77*	-27%	-23%
O=c1[nH]c2sc3c(c2c2nncn12)CCCC3	-8%	-79*	-8%	-83*	-2%	-1%
COc1ccc2o/c(=N/NC(=O)c3cccs3)c(C(N)=O)cc2c1	?	?	·	-83*	-9%	-10%
